# Only some compounds are listed: those with a hit (about 11% of all), similar ones and a draw of the others.
# JMJD2A Tudor inh – qHTS Assay for Inhibitors of JMJD2A-Tudor Domain; Lysine-specific demethylase 4A (Homo sapiens), O75164; AlphaScreen JMJD2A-Tudor / H3K4me3 peptide binding; Potency, µM (doses to about 114 µM), most hits filed as inhibitors; 4.4% of 390,000 active; AID 504339, 2011; further: nearly all actives have a fitted effect of over 50% in size
# L3MBTL1 inh – qHTS Assay for the Inhibitors of L3MBTL1; AlphaScreen L3MBTL1–H3K9me1 peptide binding; Potency, µM (highest dose often 57.1 µM), actives largely listed as inhibitors; 0.66% of 230,000 active; further: nearly all actives have a fitted effect of over 60% in size
# Target sequence (Q9Y468 whole entry, looked up): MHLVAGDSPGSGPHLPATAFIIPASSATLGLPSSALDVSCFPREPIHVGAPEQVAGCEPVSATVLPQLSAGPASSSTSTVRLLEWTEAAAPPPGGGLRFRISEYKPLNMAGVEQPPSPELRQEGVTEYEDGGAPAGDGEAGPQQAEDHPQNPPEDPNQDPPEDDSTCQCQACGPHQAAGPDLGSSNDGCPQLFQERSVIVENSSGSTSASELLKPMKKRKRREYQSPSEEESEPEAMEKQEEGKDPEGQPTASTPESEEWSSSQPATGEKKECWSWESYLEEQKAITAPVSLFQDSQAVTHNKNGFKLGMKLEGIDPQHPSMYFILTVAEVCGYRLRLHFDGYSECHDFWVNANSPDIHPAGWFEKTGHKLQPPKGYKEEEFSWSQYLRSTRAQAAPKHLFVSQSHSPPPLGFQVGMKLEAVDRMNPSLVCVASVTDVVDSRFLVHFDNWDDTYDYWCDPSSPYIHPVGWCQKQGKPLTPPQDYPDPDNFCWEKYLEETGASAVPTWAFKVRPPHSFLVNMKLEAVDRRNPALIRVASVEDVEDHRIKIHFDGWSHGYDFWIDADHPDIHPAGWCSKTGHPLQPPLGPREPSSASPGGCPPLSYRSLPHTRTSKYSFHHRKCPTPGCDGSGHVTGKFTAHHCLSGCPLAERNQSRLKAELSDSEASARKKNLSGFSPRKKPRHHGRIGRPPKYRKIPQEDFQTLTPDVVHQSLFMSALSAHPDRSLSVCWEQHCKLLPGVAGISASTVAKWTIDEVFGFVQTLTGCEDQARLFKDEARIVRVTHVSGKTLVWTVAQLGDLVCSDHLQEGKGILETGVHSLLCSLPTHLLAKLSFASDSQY
#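 L3MBTL1 50 nM + b-AHA-H3(1-15)K9me1 75 nM, 30 min RT; compound added, 30 min RT; streptavidin donor/Ni-chelate acceptor beads 10 ug/mL each final, 30 min RT dark; AlphaScreen read.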
# HP1b chromo inh – HTS for Inhibitors of HP1-beta Chromodomain Interactions with Methylated Histone Tails | AlphaScreen HP1-beta / biotin-H3K9me3 peptide binding | Potency, µM (titrated, usually from 114 µM), hits mostly inhibitors | 0.56% of 390,000 active | AID 540317, 2011; further: nearly all actives have a fitted effect of over 70% in size
#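 HP1-beta protein (50 nM final) preincubated 30 min at room temperature with biotinylated H3(1-18)K9me3 peptide (50 nM) in PBS pH 7.4, 0.01% Tween-20, then compound added for 30 min. AlphaScreen streptavidin donor/nickel chelate acceptor beads (10 ug/mL final), 30 min dark, luminescence read.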
# BAZ2B inh – qHTS Assay for Inhibitors of BAZ2B; AlphaScreen BAZ2B-H3K14Ac peptide displacement; 4.4% of 360,000 active; Potency, µM (titrated, usually from 114 µM), actives largely listed as inhibitors; further: nearly all actives have a fitted effect of over 60% in size
#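 Protein-peptide AlphaScreen: BAZ2B 50 nM, b-H3K14Ac 50 nM, 1x PBS pH 7.4 + 0.01% Tween-20. Preincubation 30 min RT; cpd 30 min RT (top 110 uM); beads 20 min RT, light-protected.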
# G9a inh – qHTS Assay for Inhibitors of Histone Lysine Methyltransferase G9a; Histone-lysine N-methyltransferase EHMT2 (Homo sapiens), Q96KQ7; G9a H3K9 monomethylation, AlphaScreen, 2 h; Potency, µM (highest dose often 102 µM), usual class: inhibitors; 8.8% of 350,000 active; AID 504332, 2011; further: nearly all actives have a fitted effect of over 75% in size
#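 G9a (20 nM) preincubated 15 min RT with compounds, then 500 nM biotinylated H3K9 peptide and 20 uM SAM added; 2 h RT reaction. Monomethyl-H3K9 product detected by AlphaScreen with anti-H3K9me1 antibody, streptavidin donor and anti-rabbit IgG acceptor beads.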
# Hits are given with their value; i = inactive; ? = inconclusive; nt = no result shown; [ ] = dose if it differs, or a comment. The call rests on the fitted dose curve; in most records, active means well fitted inhibition curve with a large enough effect; inconclusive means small, poorly fitted or top-dose-only effect; inactive means no such curve, though single readings can be large or run the other way.
SMILES,JMJD2A Tudor inh,L3MBTL1 inh,HP1b chromo inh,BAZ2B inh,G9a inh
CN1COc2ccc3ccccc3c2C1,i,nt,i,?,2.24µM
CS(=O)(=O)c1ccc(Sc2nc3ccccc3s2)c([N+](=O)[O-])c1,?,i,i,i,i
Cc1ccc(NC(=O)Nc2nnc(SCC(=O)N(C(C)C)C(C)C)s2)cc1,i,nt,i,i,i
Cc1cc(N(C)N)nc(NC(=O)NS(=O)(=O)c2ccccc2Cl)n1,28µM,nt,i,28µM,i
c1ccc(-c2csc(CN3CCCCC3)n2)cc1,i,nt,i,nt,nt
CCOc1cccc2sc(NC(=O)c3ccc(S(=O)(=O)N4CCCCC4C)cc3)nc12 (stereo not given),i,nt,i,i,i
Cc1ccn2c(c1)nc(=S)n2C(=O)c1ccccc1,i,i,i,i,45µM
CCN1C(C(=O)c2ccccc2)=C(OC(=O)c2ccc(Cl)cc2)c2ccccc2S1(=O)=O,i,nt,i,i,i
C=C[C@@]1(C)C[C@H](OC(=O)CSC(C)(C)CNC(=O)[C@@H](N)C(C)C)[C@@]2(C)C(C)CC[C@@]3(CCC(=O)[C@@H]32)[C@H](C)[C@H]1O (stereo not given in full),nt,nt,nt,nt,i[12.7 µM]
COc1ccc2nc3cccc(OC)c3nc2c1,i,nt,i,?,22µM
CCN(CC)C(=O)c1sc2nc(N3CCOCC3)c3c(c2c1N)CCCC3,?,nt,i,i,8.9µM
O=C(O)c1ccc(Nc2nc(-c3ccccc3)nc3ccccc23)cc1,40µM,nt,i,i,?
Cc1cc([N+](=O)[O-])nn1CC(=O)NCc1nc2ccccc2[nH]1,i,i,i,i,i
O=C1NC(c2ccco2)Nc2sc3c(c21)CCN(Cc1ccccc1)C3 (stereo not given),?,nt,i,?,28µM
COc1cccc(-c2cc(C(=O)NCCCn3ccnc3)c3ccccc3n2)c1,i,i,i,?,3.2µM
CCCCCC(CC(=O)NO)C(=O)NC(C(=O)N1CCCC1CO)C(C)C (stereo not given),i,i,i,i,?
CN(C)C(=S)NC(=NCc1ccc([N+](=O)[O-])cc1)c1ccccc1,i,nt,i,i,71µM
COc1ccc(N=Nc2cc(C)ccc2O)cc1,25µM,?,14µM,8.9µM,?
Cc1ccc(CN2C(=O)c3ccccc3Sc3ccc(C(=O)NCc4ccco4)cc32)cc1,i,nt,i,i,i
CCN(CC)CCN(C(=O)CCS(=O)(=O)c1ccccc1)c1nc2cc(C)cc(C)c2s1,i,nt,i,i,35.5µM
O=S(=O)(c1ccc2ccccc2c1)N1CCN(c2nc(-c3ccccc3)nc3ccccc23)CC1,i,nt,i,nt,nt
O=C(CCCn1ccc2cc(S(=O)(=O)N3CCCC3)ccc21)NCc1ccc(Cl)cc1,i,nt,i,i,i
Cc1cc(C)cc(NC(=O)C(=O)NCC(c2ccc3c(c2)OCO3)N2CCN(C)CC2)c1 (stereo not given),i,nt,i,i,i
CCS(=O)(=O)c1ccc(O)c(NC(=O)c2cc(OC)c(OC)c(OC)c2)c1,i,i,i,i,i
Cc1cccc(N2CCN(C(=O)COc3cccc4c3OC(C)(C)C4)CC2)c1C,i,i,i,i,45µM
SMILES,JMJD2A Tudor inh,L3MBTL1 inh,HP1b chromo inh,BAZ2B inh,G9a inh
COc1ccc(C(=S)N2CCOCC2)cc1OC(=O)c1ccc([N+](=O)[O-])cc1[N+](=O)[O-],i,nt,?,?,40µM
COc1ccc(C(=O)Nc2c(N)nc(SCC(=O)Nc3ccc(NC(C)=O)cc3)[nH]c2=O)cc1,i,nt,i,i,i[12.7 µM]
CCc1ccc(Nc2n[n+](-c3ccccc3)c(-c3ccc(N(CC)CC)cc3)s2)cc1,40µM,i,?,40µM,13µM
O=C(CC(c1ccccc1)c1ccccc1)Nc1ncn[nH]1,i,nt,i,79µM,i[12.7 µM]
O=C(/C=C/c1ccco1)Nc1nc(-c2ccccn2)cs1,50µM,nt,45µM,28µM,22µM
Cc1ccccc1SCC(=O)OCC(=O)N(C)c1c(N)n(Cc2ccccc2)c(=O)[nH]c1=O,i,i,i,i,10µM
COc1ccc(CN2CCN(c3ncnc4scc(-c5ccc(F)cc5)c34)CC2)cc1,?,nt,?,?,i[2.33 µM]
CN1CCN(c2nnc(-c3ccc(F)cc3)c3ccccc23)CC1,?,nt,i,i,40µM
COC(=O)CC1c2cc(OC)c(OC)cc2CCN1C(=O)Nc1ccc(C)cc1Cl (stereo not given),i,nt,i,i,i
O=C(COc1ccccc1Cl)NC(=S)Nc1ccccc1N1CCCC1,?,nt,i,20µM,40µM
COc1cc2c(cc1OC)C1=C(C#N)COCN1CC2,i[11.4 µM],i,i,?,14µM
Cc1c(CCOC(=O)c2cc([N+](=O)[O-])cc([N+](=O)[O-])c2)sc[n+]1CC(=O)c1ccc(Br)cc1,?,?,i,50µM,2.5µM
CSCC[C@H](NC(=O)[C@@H]1Cc2ccccc2CN1)C(=O)NC1CCCCC1,i,nt,i,i,25.1µM
CC(C)c1ccc(OC(=O)c2cccc(S(=O)(=O)N3CCN(C)CC3)c2)cc1,?,nt,i,?,20µM
CCCCCCn1c(=O)[nH]c2nc3cc(N)c(C)cc3nc2c1=O,i,i,i,i,3.55µM
Cc1cc(C)c2cc(CN(CCO)Cc3nnnn3Cc3ccc(F)cc3)c(=O)[nH]c2c1,i,nt,i,i,i[12.7 µM]
CCOc1cc(-c2ccc(OC(=O)c3ccc(Cl)cc3)c(OC)c2)cc(=O)c2c(C)oc(C)c12,?,nt,i,?,?
CCOc1ccc(NC(=O)C(c2ccccn2)N(C(=O)CCl)c2ccc(OC)cc2)cc1 (stereo not given),89µM,i,i,?,2µM
CC(NC(=O)c1ccc(S(=O)(=O)NCc2ccco2)cc1)c1ccc(F)cc1 (stereo not given),i,i,i,i,i
C=C(C)Cn1c(N2CCN(c3ccc(OC)cc3)CC2)nc2c1c(=O)n(C)c(=O)n2C,?,nt,i,?,i
Cc1ccc(CCNC(=O)Cn2nc(-c3ccc(C)cc3)ccc2=O)cc1,i,nt,i,i,i
COc1ccc(Cl)cc1-c1ccc(C(=O)O)s1,nt,nt,nt,nt,i
S=c1[nH]nc(Cc2ccccc2)n1-c1cccc2ccccc12,25µM,i,i,i,10µM
COc1ccccc1NC1=C(N2CCCCC2)C(=O)c2ccccc2C1=O,40µM,i,?,32µM,6.3µM
O=C(NCCO)c1cc2cc(Cl)cc(Cl)c2oc1=O,i,nt,?,i,3.2µM
SMILES,JMJD2A Tudor inh,L3MBTL1 inh,HP1b chromo inh,BAZ2B inh,G9a inh
COc1ccccc1C(CCN(Cc1cccs1)C(C)=O)c1ccco1 (stereo not given),i,i,i,79µM,45µM
COc1ccc(CCCc2n[nH]c(=S)o2)cc1,i,nt,i,?,?
CC(=O)Nc1ccc(S(=O)(=O)Nc2nc3ccccc3nc2Nc2ccc(S(N)(=O)=O)cc2)cc1,i,i,i,i,44.7µM
CCNC(=O)C(=O)N/N=C/c1cc([N+](=O)[O-])ccc1O,14µM,nt,i,8.9µM,i
CC1=C(C(=O)O)N2C(=O)C(NC(=O)c3nn(C)cc3Cl)C2SC1 (stereo not given),i[11.4 µM],i,i,i,?
O=C(Nc1ccc(N=Nc2ccccc2)c(NC(=O)C2CCCO2)c1)C1CCCO1 (stereo not given),35.5µM,?,?,28.2µM,?
Cc1ccc(NC(=O)COC(=O)c2c(-c3ccccc3)noc2C)c(C)c1,i,i,i,i,i[12.7 µM]
O=[N+]([O-])c1cnccc1Nc1cccc(F)c1,i,i,i,?,7.1µM

# Screens: PubChem BioAssay, National Center for Advancing Translational Sciences (NCATS)
